This note sets out measurements from PubChem BioAssay (Tox21).

“And” between values parts separate entries of the source, which are not always exact repeats. Equal entries are not always repeated. A number with no mark means an inactive call. Inconclusive results are not listed. The source made the active and inactive calls. Unless noted, calls follow the shape of the dose curve; as a rule, active = well fitted curve in the direction sought with a large enough effect in the repeat runs; inconclusive = weak or mixed curves; inactive = no such curve, though single readings can be large; an effect the other way counts as inactive or inconclusive.

Experiment [1] in a line: qHTS assay for small molecule agonists of the p53 signaling pathway (AID 651631; calls by dose curve; also: nearly all actives have a fitted effect of over 15% in size). The gist of the method: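 Beta-lactamase reporter activity under p53 response elements was quantified in HCT-116 cells by FRET fluorescence, following 16 h incubation with test compounds at 37 °C and 2 h substrate development at room temperature.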
In general terms: qHTS replaces the single test concentration by a dilution series.

Experiment [2] is described as follows: qHTS assay for small molecule agonists of the p53 signaling pathway - cell viability (AID 651633; calls by dose curve; also: nearly all actives have a fitted effect of over 30% in size; also: potency is read from the fitted curve at half-maximal effect). A digest of the protocol: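 p53RE-bla cells were treated with compound for 16 hours at 37 C. Cytotoxicity was then measured as CellTiter-Glo luminescence after 30 min at room temperature.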
Experiment [3] in a line: qHTS assay for small molecules that induce genotoxicity in human embryonic kidney cells expressing luciferase-tagged ATAD5 - cell viability (AID 651634; calls by dose curve; also: nearly all actives have a fitted effect of over 25% in size). A digest of the protocol: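 Quantitative high-throughput format. HEK293T cells expressing ATAD5 fused to luciferase were plated at 2,000 cells/well and treated 15.5 hr with compound versus DMSO. Viability was determined by fluorescent live-cell protease substrate, 30 min at 37C.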

The nature of experiment [4]: qHTS assay for small molecule disruptors of the mitochondrial membrane potential - cell viability (AID 720634; calls by dose curve;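 also: human HepG2 liver cancer cells; series mostly up to about 83 µM; nearly all actives have a fitted effect of over 20% in size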). The gist of the method: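 Same-well counter-screen: following the MMP dye addition, CellTiter-Glo was added to 1 hr compound-treated HepG2 cells and luminescence read after 30 min at room temperature.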
The nature of experiment [5]: qHTS assay for small molecule disruptors of the mitochondrial membrane potential (AID 720635). Also: potency is read from the fitted curve at half-maximal effect. The gist of the method: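 HepG2 cells exposed to compound 1 hr at 37C, then Mito-MPS dye 30 min. Ratio read of aggregate (540/590 nm) versus monomer (490/535 nm) fluorescence.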
Experiment [6] is described as follows: qHTS assay to test for compound auto fluorescence at 590 nm (red) in HepG2 cells (AID 720674). The gist of the method: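 Fluorescence at 590 nm emission following 540 nm excitation was recorded from HepG2 wells one hour after compound transfer, with DMSO-only wells as vehicle and Rose Bengal sodium equivalency as the scale.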
Experiment [7] is described as follows: qHTS assay to test for compound auto fluorescence at 535 nm (green) in HepG2 cells (AID 720675).
A short description of experiment [8]: qHTS assay to test for compound auto fluorescence at 460 nm (blue) in HEK293 cells (AID 720678). A digest of the protocol: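 HEK293, 2,000 cells/well, 10% dialyzed FBS; attach 4-5 hr 37C; pin compound or DMSO; o/n 37C/5% CO2; fluorescence 405/460 nm; triamterene-equivalent units.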
Experiment [9] can be described thus: qHTS assay to test for compound auto fluorescence at 590 nm (red) in HEK293 cells (AID 720679). A digest of the protocol: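 Intensity at 540nm excitation and 590nm emission is reported as Rose Bengal sodium-equivalent autofluorescence. Measurements followed overnight exposure (37C, 5% CO2) of HEK293 cells, 2,000 per well, to 23 nL compound.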
The nature of experiment [10]: qHTS assay to test for compound auto fluorescence at 535 nm (green) in HEK293 cells (AID 720680).
Experiment [11] can be described thus: qHTS assay to test for compound auto fluorescence at 460 nm (blue) in HEK293 cell free culture (AID 720681). The gist of the method: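 Compounds were added to cell-free DMEM with 10% FBS and fluorescence read directly. The blue channel used 405 nm excitation and 460 nm emission, with triamterene as the reference fluorophore.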
A short description of experiment [12]: qHTS assay to test for compound auto fluorescence at 535 nm (green) in HEK293 cell free culture (AID 720682). The gist of the method:
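Each library compound, or DMSO control, is added by pintool to medium alone, comprising DMEM and 10% FBS. Emission at 535 nm following 485 nm excitation is quantified against fluorescein.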

Experiment [13] is described as follows: qHTS assay to test for compound auto fluorescence at 590 nm (red) in HEK293 cell free culture (AID 720683). A digest of the protocol: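 Cell-free wells of DMEM with 10% FBS received compound, and intrinsic fluorescence was read at excitation/emission 540/590 nm. Values expressed as equivalence to Rose Bengal sodium.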
A short description of experiment [14]: qHTS assay to test for compound auto fluorescence at 590 nm (red) in HepG2 cell free culture (AID 720684). The gist of the method: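 Rose Bengal sodium served as the reference for red signal. Test compounds were dispensed into serum-containing MEM (10% FBS) without cells, and plates were read at 540/590 nm.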
The nature of experiment [15]: qHTS assay to test for compound auto fluorescence at 535 nm (green) in HepG2 cell free culture (AID 720686).
The nature of experiment [16]: qHTS assay to test for compound auto fluorescence at 460 nm (blue) in HepG2 cells (AID 720687). The gist of the method:
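HepG2 cells in MEM with 10% FBS, attached overnight at 37 C, were exposed to compound or DMSO for 1 hr at 37 C, 5% CO2. Blue fluorescence was read at 405/460 nm, with triamterene as reference fluorophore.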

The target in experiment [17] is Glucocorticoid receptor (Homo sapiens) (UniProt P04150). In words: qHTS assay to identify small molecule agonists of the glucocorticoid receptor (GR) signaling pathway (AID 720691; active = well fitted activation curve with a large enough effect in the signal ratio in the repeat runs, not every such curve was filed as active; the % refers to the signal ratio). The gist of the method:
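A HeLa cervical cancer line expressing GR and a glucocorticoid response element-driven beta-lactamase gene is treated with compounds for 18 h; LiveBLAzer B/G FRET substrate is then applied and fluorescence read.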

Experiment [18] shares this target. The experiment is described as follows: qHTS assay to identify small molecule antagonists of the glucocorticoid receptor (GR) signaling pathway (AID 720692; active = well fitted inhibition curve with a large enough effect in the signal ratio in the repeat runs, not every such curve was filed as active; the % refers to the signal ratio). The gist of the method: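 GRE-bla HeLa line, dex-stimulated (5 nM final). Compound exposure 18 h, 37 C. Beta-lactamase FRET read after 2 h RT substrate.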
Experiment [19] can be described thus: qHTS assay for small molecules that induce genotoxicity in human embryonic kidney cells expressing luciferase-tagged ATAD5 (AID 651632). Also: nearly all actives have a fitted effect of over 15% in size. A digest of the protocol: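 Test compounds were delivered by pin tool onto HEK293T reporter cells (2,000/well) expressing ATAD5 fused to luciferase. After 16 hr at 37C, 5% CO2, Amplite was added for 30 min at room temperature and luminescence was measured.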

Experiment [20] is described as follows: qHTS assay to test for compound auto fluorescence at 460 nm (blue) in HepG2 cell free culture (AID 720685). A digest of the protocol:
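Cell-free plates of MEM plus 10% FBS received 23 nL compound or DMSO vehicle; blue-channel (405/460 nm) intensity scored against triamterene as reference fluorophore.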
% is scaled to controls: 0 for no effect and ±100 for the full control effect.

Sequence of Glucocorticoid receptor (Homo sapiens) (P04150 whole entry, looked up): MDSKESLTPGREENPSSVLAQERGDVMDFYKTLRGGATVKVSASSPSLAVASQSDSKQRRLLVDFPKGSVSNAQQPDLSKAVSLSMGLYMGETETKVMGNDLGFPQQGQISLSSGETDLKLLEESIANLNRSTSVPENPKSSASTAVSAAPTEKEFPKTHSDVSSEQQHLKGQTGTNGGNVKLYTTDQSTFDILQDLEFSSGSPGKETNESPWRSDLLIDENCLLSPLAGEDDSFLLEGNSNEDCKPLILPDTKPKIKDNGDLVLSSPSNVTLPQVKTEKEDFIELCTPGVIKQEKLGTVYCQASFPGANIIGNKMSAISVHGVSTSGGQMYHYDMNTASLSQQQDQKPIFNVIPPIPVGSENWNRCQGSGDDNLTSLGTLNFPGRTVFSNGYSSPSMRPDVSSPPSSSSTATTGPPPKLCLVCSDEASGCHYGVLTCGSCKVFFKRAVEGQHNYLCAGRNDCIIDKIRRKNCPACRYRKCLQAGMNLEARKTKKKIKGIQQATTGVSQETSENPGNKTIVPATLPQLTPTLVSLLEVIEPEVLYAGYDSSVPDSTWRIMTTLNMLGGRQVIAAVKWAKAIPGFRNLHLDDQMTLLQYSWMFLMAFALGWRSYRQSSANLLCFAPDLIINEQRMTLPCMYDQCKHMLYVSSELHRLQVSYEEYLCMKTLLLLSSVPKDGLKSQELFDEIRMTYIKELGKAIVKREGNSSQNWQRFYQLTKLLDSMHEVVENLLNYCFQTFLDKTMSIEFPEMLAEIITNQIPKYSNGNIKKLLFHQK

Consider `COC(=O)c1ccc(CBr)cc1`, for which the Potency entry in experiment [1], in experiment [2], in [3], in experiment [4], in experiment [5] and in [17] was “inactive” in each case. In addition, the Potency result in [18] was “inactive”. Moreover, the molecule was called inactive in experiment [6], in [7], in experiment [8], in experiment [9], in experiment [10] and in [11]. Also, the call in experiment [12], in experiment [13], in [14], in experiment [15] and in experiment [16] was inactive.
On to `C[C@]12C=CC(=O)C=C1CC[C@@H]1[C@@H]2CC[C@@]2(C)[C@H]1CC[C@]2(C)O`, for which the molecule was called inactive in [19], in experiment [6], in experiment [7], in [8], in experiment [9] and in experiment [10]. The molecule was called inactive in experiment [11], in experiment [12], in experiment [13], in experiment [14], in experiment [20] and in [15]. Besides, in experiment [16], the molecule was called inactive. Besides, the Potency entry in [2], in experiment [3], in [4] and in experiment [5] was “inactive” in each case.
As for `CC(C)(N)Cc1ccc(Cl)cc1`, the molecule was called inactive in [19], in [6], in experiment [7], in [8], in experiment [9] and in [10]. The outcome in experiment [11], in [12], in experiment [13], in experiment [14], in [20] and in experiment [15] was inactive. The call in [16] was inactive. Besides, the Potency entry in experiment [2], in experiment [3] and in experiment [4] was “inactive” in each case.
With `N[C@@H](Cc1ccc(Oc2cc(I)c(O)c(I)c2)c(I)c1)C(=O)O`, the molecule was called inactive in [19], in experiment [6], in experiment [7], in experiment [8], in experiment [9] and in experiment [10]. In addition, the outcome in experiment [11], in [12], in experiment [13], in experiment [14], in [15] and in [16] was inactive. For the same molecule, the Potency entry in [2], in [3], in experiment [4] and in [5] was “inactive” throughout.
Consider `ClC1=C(Cl)C2(Cl)C(CBr)CC1(Cl)C2(Cl)Cl` (stereo not given), for which the call in experiment [19], in experiment [6], in [7], in experiment [8], in experiment [9] and in experiment [10] was inactive. Also, the molecule was classed as inactive in experiment [11], in experiment [12], in experiment [13], in experiment [14], in experiment [20] and in [15]. Also, the molecule was called inactive in experiment [16]. Besides, the Potency in experiment [2] was 26.6 µM (active) and 61.1 µM (active); in experiment [5], 27.3 µM (active). The Potency entry in experiment [3], in [4], in [17] and in [18] was “inactive” in each case.
As for `CCCC[N+](=O)[O-]`, the molecule was called inactive in [19], in experiment [6], in experiment [7], in experiment [8], in [9] and in experiment [11]. The molecule was classed as inactive in experiment [12], in experiment [13], in experiment [14], in [20], in experiment [15] and in experiment [16]. For the same molecule, the Potency result in experiment [2], in experiment [3], in experiment [4] and in experiment [17] was “inactive” in each case.
As to `CCC1(c2cccc(O)c2)CCCCN(C)C1` (stereo not given), the molecule was classed as inactive in [19]. Also, the Potency result in experiment [2], in experiment [3], in experiment [4], in [17] and in experiment [18] was “inactive” each time. For the same molecule, in [6], the fluorescence, relative to Rose Bengal is 0.128% [at 18.6 µM]. In addition, the fluorescence, % of fluorescein control in experiment [7] was 0.0413% [at 18.6 µM]; in experiment [15] it was -0.0769% [at 18.6 µM]. Further, the fluorescence, % of triamterene in experiment [8] is 0.018% [at 18.6 µM]. The fluorescence, % of fluorescent control in experiment [9] was 0.162% [at 18.6 µM]; in [11], 0.0294% [at 18.6 µM]; in experiment [13], 0.0544% [at 18.6 µM]; in experiment [20], 0.002% [at 18.6 µM]; in experiment [16], -0.0146% [at 18.6 µM]. In experiment [10], the fluorescence, % of fluorescein was -0.0115% [at 18.6 µM]. In addition, in [12], the activity change is 0.0131% [at 18.6 µM]. The fluorescence, % of Rose Bengal in experiment [14] was 0.0113% [at 18.6 µM].
